# In PubChem BioAssay AID504329 (Southern Research Specialized Biocontainment Screening …, 2011):
# Hit rate of the full screen: of about 340,000 compounds, about 1,000 (0.29%) were called active. No stated cut-off is given here; in the data, inconclusive means inhibition above about 27% without an active follow-up result; inactive means below that. These entries were drawn from the full list. Entries with a potency or affinity are not part of this list.
# Experiment: NS1A inhibition, H1N1 influenza, cell based functional assay (AID 504329)
# Conditions: percent inhibition, at 12.5 µM, stronger effect = higher value
row,Compound,inhibition
1,CC(=O)Nc1nonc1NC(=O)COc1ccccc1,-0.08% (inactive)
2,CCC(C)[C@H](NC(=O)[C@@H]1Cc2c([nH]c3ccccc23)C2c3ccccc3C(=O)N21)C(=O)NCC1CCCO1 (some centres undefined),0.06% (inactive)
3,C=CCOC(=O)C1=C(C)Nc2nc3ccccc3n2C1c1ccncc1 (centres undefined),-21.4% (inactive)
4,O=C(CN1CCCc2ccccc21)N/N=C/c1c(O)ccc2ccccc12,-3.7% (inactive)
5,Cc1cccc(/C=N/NC(=O)CN2CCCCCCC2)c1,5.95% (inactive)
6,Cc1ccc2cc(/C=N/NC(=O)CN3CCCCC3)c(Cl)nc2c1,1.44% (inactive)
7,O=C(CN1CCOCC1)N/N=C/c1c(O)ccc2ccccc12,14.4% (inactive)
8,COc1cc2oc3ccccc3c2cc1N(CC(=O)N(C)C)S(=O)(=O)c1ccc(C)cc1,1.98% (inactive)
9,CCCCc1nnc(NC(=O)c2ccc(OCc3c(C)noc3C)cc2)s1,3.77% (inactive)
10,CCOC(=O)N1CCN(C(=O)c2ccc3c(Cl)c4c(nc3c2)CCCC4)CC1,-2.68% (inactive)
11,CSCC[C@H](NC(=O)OC(C)(C)C)C(=O)N1CCC(C(=O)N[C@@H](C)C(=O)NC(C)c2ccccc2)CC1 (some centres undefined),4.49% (inactive)
12,CCc1ccc(CN(C)C(=O)c2ccc3c(=O)n4c(nc3c2)CCC4)cc1,-7.99% (inactive)
13,CCCCC(=O)OCC(=O)C1(O)Cc2c(O)c3c(c(O)c2C(OC2CC(NC(=O)C(F)(F)F)C(O)C(C)O2)C1)C(=O)c1c(OC)cccc1C3=O (centres undefined),14.4% (inactive)
14,C/C(=N\NC(=O)c1ccc(Cl)c(Cl)c1)c1cccc(NC(=O)C(C)C)c1,-0.88% (inactive)
15,COc1cccc2c1C(=O)c1c(O)c3c(c(O)c1C2=O)CC(O)(C(C)=O)CC3OC1CC(N(C)C)C(O)C(C)O1 (centres undefined),19.1% (inactive)
16,COc1cccc2c1C(=O)c1c(O)c3c(c(O)c1C2=O)C[C@](O)(C(C)=O)C[C@H]3O[C@@H]1C[C@@H](N)[C@@H](O)[C@@H](C)O1,24.5% (inactive)
17,COc1cccc2c1C(=O)c1c(O)c3c(c(O)c1C2=O)C[C@@](O)(C(=O)CO)C[C@@H]3O[C@H]1C[C@H](N)[C@H](O)[C@H](C)O1,20.3% (inactive)
18,COc1cccc2c1C(=O)c1c(O)c3c(c(O)c1C2=O)CC(O)(C(C)=O)CC3OC1CC(O)C(O)C(C)O1 (centres undefined),20.6% (inactive)
19,COc1cccc2c1C(=O)c1c(O)c3c(c(O)c1C2=O)CC(O)(C(=O)CO)CC3OC1CC(N(C)C)C(O)C(C)O1 (centres undefined),18.7% (inactive)
20,COc1cccc2c1C(=O)c1c(O)c3c(c(O)c1C2=O)C[C@@](O)(C(=O)CO)C[C@@H]3OC1CC(N)C(O)C(C)O1 (some centres undefined),15% (inactive)
21,COC(=O)CC1=C(C(=O)OC)C(c2ccc3c(c2)OCO3)C(C#N)=C(N)O1 (centres undefined),-5.88% (inactive)
22,Cc1cc(C)c(NC(=O)c2ccc(CN3CCc4ccccc4C3)cc2)c(C)c1,12.4% (inactive)
23,COc1ccccc1/C=C/C=C1\Oc2c(ccc(O)c2CN2CCN(CCO)CC2)C1=O,6.54% (inactive)
24,CC(C)n1cc(C#N)c(N)n1,-24.1% (inactive)
25,Cc1ccc2c(CN3CCCCC3C)cc(=O)oc2c1C (centres undefined),-6.02% (inactive)
26,O=C(COC(=O)c1cccc(O)c1)Nc1ccc(Cl)cc1C(=O)c1ccccc1,-7.75% (inactive)
27,CSC1=NCCN1C(=O)c1c(-c2c(F)cccc2Cl)noc1C,-23.1% (inactive)

row,Compound,inhibition
1,Cc1ccc(C2C(N)C(=O)N2c2ccc(C)cc2)cc1 (centres undefined),-20.6% (inactive)
2,Cc1ccc(NC(=O)CN(C)C(=O)Cc2ccc(Cl)c(Cl)c2)cc1,9.85% (inactive)
3,Cc1ccc(S(=O)(=O)NNC(=O)c2cnn(-c3ccc(Cl)cc3)c2C(F)(F)F)cc1,-16.4% (inactive)
4,Cc1cccc(C)c1NC(=O)CN(C)C(=O)c1cccc(S(=O)(=O)N2CCN(c3ccccc3)CC2)c1,1.58% (inactive)
5,NC1=NC(=O)/C(=C/C=C/c2cccs2)S1,-14.1% (inactive)
6,COc1ccc(/C=C/C=C2\N=C(SC)SC2=O)cc1,18% (inactive)
7,CC(C)CCNC(=O)CCc1nnc2n(CCCOC(C)C)c(=O)c3ccccc3n12,-5.28% (inactive)
8,Cc1ccc(SCCN)cc1C,8.4% (inactive)
9,O=C1CC(c2ccccc2)CN1 (centres undefined),-20.7% (inactive)
10,COc1cc(CNC2CCC(C)C2)cc(OC)c1 (centres undefined),4.05% (inactive)
11,Cc1ccc(SC2=C(Sc3ccc(C)cc3)C(=O)c3ccccc3C2=O)cc1,4.19% (inactive)
12,Cc1ccc(NC2=CC(=O)C(=O)c3ccccc32)cc1,2.25% (inactive)
13,NC(=O)CC(NC(=O)Cc1cccc2ccccc12)c1ccc(N2CCc3ccccc3C2)c([N+](=O)[O-])c1 (centres undefined),14.5% (inactive)
14,CC1(C)Oc2ccc(NC(=O)c3ccco3)cc2O1,-10.6% (inactive)
15,CC1N(C)c2cc(NC(=O)c3ccco3)c(P(=O)(Nc3ccc([N+](=O)[O-])cc3)N3CCOCC3)cc2C1(C)C (centres undefined),10.5% (inactive)
16,Cc1ccc(C2(C)NC(=O)N(CC(=O)N3CCN(C(=O)c4cccs4)CC3)C2=O)cc1 (centres undefined),-14.4% (inactive)
17,Nc1oc2ccccc2c1C(=O)Cc1ccccc1O[C@@H]1O[C@H](CO)[C@@H](O)[C@H](O)[C@H]1O,-10.9% (inactive)
18,COc1cccc(NC(=O)CSc2nnc(C)s2)c1,-8.01% (inactive)
19,COc1cccc(NC(=O)CSc2nc(C)cs2)c1,-1.99% (inactive)
20,COC(=O)c1ccc(NC(=O)CSc2nn3c(=O)c(C)nnc3s2)cc1,8.48% (inactive)
21,COc1ccc(NC(=O)CSc2nnc(C)c(=O)n2N)cc1,3.72% (inactive)
22,CC(C)Oc1ccc(-c2cc(=O)[nH]c(=O)[nH]2)cc1,2.31% (inactive)
23,Cc1c(C(=O)OCC(=O)Nc2cccc(S(N)(=O)=O)c2)oc2c1ccc1ccccc12,-6.11% (inactive)
24,Cc1cc(=O)n2c3ccccc3n(CC(O)CN3CCC(C)CC3)c2c1C#N (centres undefined),-2.23% (inactive)
25,O=C(c1cccc(Cl)c1)N1CCN(C2CCCCCC2)CC1,-6.08% (inactive)
26,O=C(Nc1nccs1)c1ccc(COc2ccccc2)o1,-27.9% (inactive)
27,COc1ccc(-c2nc(N)n(C(=O)Cc3ccccc3)n2)cc1,0.25% (inactive)
